# Assay results as given in the supplement of paper PMC7393113.
# ± gives the standard deviation of the averaged measurements.
# Test system: iBMDM (immortalised mouse bone-marrow-derived macrophages), LPS-stimulated
# Assay: mitochondrial superoxide (MitoSOX fluorescence) fold increase over unstimulated control; higher = more LPS-induced mitochondrial ROS (less inhibition)
# Details: inhibitor concentration: 500 nM, LPS: 100 ng/ml
# Method in brief: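 After 20 h in phenol-red-free 1% FCS/DMEM in black 96-well plates, immortalised mouse bone-marrow-derived macrophages were exposed to kinase inhibitors (500 nM) for 30 min, 1 μM MitoSox for 10 min and then LPS (100 ng/ml). A ClarioStar plate reader recorded fluorescence at 510/580 nm every 60 min for 4 h. The reported mitochondrial superoxide is the mean fold induction versus untreated macrophages over triplicate wells.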
Compound,mitochondrial superoxide (time after LPS: 1 h),mitochondrial superoxide (time after LPS: 2 h),mitochondrial superoxide (time after LPS: 4 h)
CC1(C)CNc2cc(NC(=O)c3cccnc3NCc3ccncc3)ccc21 [Motesanib Diphosphate (AMG-706)],1.55 ± 0.066,1.63 ± 0.12,1.71 ± 0.053
C=CC(=O)Nc1cccc(Nc2nc(Nc3ccc(Oc4ccnc(C(=O)NC)c4)cc3)ncc2F)c1,1.4 ± 0.018,1.49 ± 0.031,1.6 ± 0.023
COc1ccc(F)c(F)c1C(=O)c1cnc(NC2CCN(S(C)(=O)=O)CC2)nc1N,1.28 ± 0.081,1.57 ± 0.13,1.8 ± 0.14
"CO[C@H]1C[C@@H]2CC[C@@H](C)[C@@](O)(O2)C(=O)C(=O)N2CCCC[C@H]2C(=O)O[C@H]([C@H](C)C[C@@H]2CC[C@@H](OP(C)(C)=O)[C@H](OC)C2)CC(=O)[C@H](C)/C=C(\C)[C@@H](O)[C@@H](OC)C(=O)[C@H](C)C[C@H](C)/C=C/C=C/C=C/1C [Ridaforolimus (Deforolimus, MK-8669)]",1.55 ± 0.087,1.592 ± 0.0072,1.78 ± 0.04
O=Nc1c(-c2c(O)[nH]c3cc(Br)ccc23)[nH]c2ccccc12,1.3 ± 0.081,1.43 ± 0.041,1.64 ± 0.067
O=C(Nc1c[nH]nc1-c1nc2ccc(CN3CCOCC3)cc2[nH]1)NC1CC1,1.34 ± 0.02,1.42 ± 0.033,1.51 ± 0.036
NC1(C(=O)N[C@@H](CCO)c2ccc(Cl)cc2)CCN(c2ncnc3[nH]ccc23)CC1,1.38 ± 0.024,1.54 ± 0.046,1.61 ± 0.029
C=CC(=O)Nc1cccc(Nc2nc(Nc3ccc(OCCOC)cc3)ncc2F)c1,1.17 ± 0.03,1.24 ± 0.072,1.29 ± 0.019
Cc1cc2c(F)c(Oc3ncnn4cc(OC[C@@H](C)O)c(C)c34)ccc2[nH]1,1.337 ± 0.0099,1.44 ± 0.11,1.53 ± 0.14
O=C(Nc1ccc(OC(F)(F)F)cc1)c1sccc1NCc1ccnc2ccccc12,1.21 ± 0.044,1.2 ± 0.067,1.25 ± 0.031
CN(C)Cc1cccc(N=C(c2ccccc2)c2c(O)[nH]c3cc(C(=O)N(C)C)ccc23)c1,1.11 ± 0.069,1.141 ± 0.011,1.31 ± 0.037
COCCOc1ccc2c(c1)ncn2-c1ccc2cccc(N3CCC(N)CC3)c2n1,1.15 ± 0.048,1.19 ± 0.035,1.3 ± 0.038
CN1CCN(c2ccc3nc(-c4c(N)c5c(F)cccc5[nH]c4=O)[nH]c3c2)CC1 [Dovitinib (TKI-258) Dilactic Acid],1.28 ± 0.073,1.32 ± 0.03,1.51 ± 0.041
Clc1ccc(Nc2nnc(Cc3ccncc3)c3ccccc23)cc1 [Vatalanib (PTK787) 2HCl],1.42 ± 0.075,1.5 ± 0.09,1.53 ± 0.057
N#Cc1c(Oc2ccc(F)c(NC(=O)Cc3cccc(C(F)(F)F)c3)c2)ccc2nc(NC(=O)C3CC3)sc12,1.35 ± 0.087,1.49 ± 0.076,1.66 ± 0.076
CCNC(=O)Nc1ccc(-c2nc3c(c(N4CCOC[C@@H]4C)n2)CCN(C2COC2)C3)cc1,1.42 ± 0.045,1.6 ± 0.039,1.68 ± 0.062
Cn1cnc(=N)c2[nH]cnc21 [3-Methyladenine],1.25 ± 0.078,1.34 ± 0.12,1.58 ± 0.15
O=C(/C=C/c1ccc(O)c(O)c1)c1ccc(O)cc1O [Butein],1.49 ± 0.065,1.65 ± 0.067,1.85 ± 0.019
CCOc1cc2ncc(C#N)c(Nc3ccc(F)c(Cl)c3)c2cc1NC(=O)/C=C/CN(C)C [Pelitinib (EKB-569)],1.2 ± 0.018,1.21 ± 0.049,1.32 ± 0.032
CNC(=O)c1cc(Oc2ccc(NC(=O)Nc3ccc(Cl)c(C(F)(F)F)c3)c(F)c2)ccn1 [Regorafenib (BAY 73-4506)],1.5 ± 0.04,1.68 ± 0.057,1.71 ± 0.062
CCc1cc(Nc2nccc(-c3c(-c4ccc(OC)c(C(=O)Nc5c(F)cccc5F)c4)nc4ccccn34)n2)c(OC)cc1N1CCC(N2CCN(S(C)(=O)=O)CC2)CC1,1.3 ± 0.016,1.4 ± 0.079,1.5 ± 0.03
Cc1cnc(Nc2ccc(N3CCN(C)CC3)cc2)nc1Nc1cccc(S(=O)(=O)NC(C)(C)C)c1,1.36 ± 0.025,1.51 ± 0.04,1.65 ± 0.027
"CC[C@H](Nc1ncnc2[nH]cnc12)c1nc2cccc(F)c2c(=O)n1-c1ccccc1 [CAL-101 (Idelalisib, GS-1101)]",1.34 ± 0.019,1.4 ± 0.06,1.48 ± 0.11
Fc1cc(-c2cccc3ncc(-c4cnn(C5CCNCC5)c4)nc23)cc(F)c1CN1CCOCC1,1.15 ± 0.05,1.45 ± 0.13,1.69 ± 0.04
C#Cc1cccc(Nc2ncnc3cc(OC)c(OCCCCCCC(=O)NO)cc23)c1,1.189 ± 0.011,1.2 ± 0.047,1.22 ± 0.051
"Nc1cc(C(F)(F)F)c(-c2cc(N3CCOCC3)nc(N3CCOCC3)n2)cn1 [BKM120 (NVP-BKM120, Buparlisib)]",1.33 ± 0.034,1.41 ± 0.024,1.53 ± 0.05
CCCNC(=O)Nc1ccc(Oc2ncnc3cc(OC)c(OC)cc23)cc1Cl,1.15 ± 0.055,1.21 ± 0.066,1.22 ± 0.024
